Measurements published in PubChem BioAssay.
Active and inactive are the calls of the source.

Experiments:
[1] = compound effects on lung adenocarcinoma cell viability – A549, calcein-AM fluorescence, 48 h, basal, profiling panel (AID 1162); conditions: higher = more signal
[2] = compound effects on differentiated 3T3-L1 adipocyte viability – cell-based, 3T3-L1 adipocytes, calcein-AM fluorescence, 48 h, basal, profiling panel (AID 1163); conditions: 3T3-L1 adipocytes viability, higher = more signal
[3] = compound effects on hepatocellular carcinoma cell viability – HepG2, calcein-AM fluorescence, 48 h, basal, profiling panel (AID 1164); conditions: higher = more signal
[4] = compound effects on multiple myeloma cell viability – MM1S, calcein-AM fluorescence, 48 h, basal, profiling panel (AID 1165); conditions: higher = more signal
[5] = calcein-AM signal in unstimulated myeloma cells – cell-based, calcein-AM fluorescence, 48 h, PK04 Diversity Set, profiling panel (AID 1166); conditions: RPMI8226 myeloma viability, higher = more signal;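 further: cells grown under basal conditions without added stimulus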
[6] = JC-1 mitochondrial signal, unstimulated HepG2 cells – cell-based, JC-1 fluorescence, 24 h, 100 nL compound, profiling panel (AID 1167); conditions: HepG2 mitochondrial potential, higher = more signal
[7] = JC-1 mitochondrial signal, unstimulated adipocytes – cell-based, JC-1 fluorescence, 3T3-L1 adipocytes, 24 h, 100 nL compound, profiling panel (AID 1168); conditions: JC-1 mitochondrial fluorescence, higher = more signal, called active from +8 up or from −8 down
[8] = JC-1 mitochondrial signal, unstimulated myeloma cells – cell-based, JC-1 fluorescence, RPMI8226, 24 h, 100 nL compound, profiling panel (AID 1169); conditions: JC-1 mitochondrial potential fluorescence, higher = more signal
[9] = JC-1 mitochondrial signal, unstimulated MM1S myeloma – cell-based, JC-1 fluorescence, 24 h, 100 nL compound, profiling panel (AID 1170); conditions: MM1S mitochondrial potential, higher = more signal
[10] = resazurin metabolic signal in A549 cells – cell-based, resazurin fluorescence, 24 h, PK04 Diversity Set, profiling panel (AID 1171); conditions: A549 viability, higher = more signal, called active from +8 up or from −8 down
Further: test concentration not given here.

Compound | z-score [1] | z-score [2] | z-score [3] | z-score [4] | z-score [5] | z-score [6] | z-score [7] | z-score [8] | z-score [9] | z-score [10]
C=C(CCCC)/C(=C/C[C@H](OC(C)=O)c1ccccc1OCCO)c1cc(C(=O)OC)ccc1OC | 0.379 | 1.66 | -0.418 | -1.36 | -1.93 | 2.79 | 0.63 (inactive) | 0.275 | 0.0208 | 0.423 (inactive)
CCOC(=O)C[C@H]1[C@H](OC(=O)c2ccccc2-c2ccccc2)[C@@H](NC(=O)CC(C)C)c2cc(OCCCO)ccc2N1C(=O)Cc1ccc(OC)cc1 | 0.412 | 0.417 | 0.612 | -1.52 | -0.884 | 1.4 | 0.652 (inactive) | -0.0827 | 0.32 | 1.34 (inactive)
CN1C=C(C(=O)OCCS(C)(=O)=O)C(C(=O)OCCS(C)(=O)=O)=CC(c2ccc(CO)cc2)=CC1C1CC1 (stereo not given) | 1.39 | -0.0622 | 1.28 | -0.807 | -0.75 | 2.14 | -0.9 (inactive) | 0.167 | -0.919 | -0.267 (inactive)
O=C(c1ccccc1)N1C(=O)[C@@]2(Cc3ccccc31)N=C(c1ccc(OCCCO)cc1)O[C@H]2c1ccccc1 | -1.31 | 0.668 | -1.58 | -3.54 | -4.36 | 0.157 | 0.479 (inactive) | -1.19 | -2.17 | -1.62 (inactive)
C=C[C@H](C)[C@@H](OC(=O)Nc1ccc(OC)cc1)c1ccc(O)c2ccccc12 | -1.17 | 0.323 | -1.54 | -2.78 | -4.12 | -3.42 | -1.19 (inactive) | -1.01 | -1.94 | -1.12 (inactive)
COCCOC(=O)N1C(=O)[C@@]2(c3cc(C#CCCO)ccc31)[C@H](C(=O)N1CCCCCCC1)[C@H]1C(=O)O[C@H](c3ccccc3)[C@H](c3ccccc3)N1[C@@H]2c1ccc(OCCO)cc1 | 0.338 | 1.74 | 0.155 | -0.284 | -1.54 | -1.68 | -1.47 (inactive) | -1.25 | -1.02 | 0.76 (inactive)
C=C(CCCC)/C(=C/C[C@@H](OC(=O)c1ccncc1)c1ccc(OCCO)cc1)c1cc(C(=O)OC)ccc1OC | 0.941 | -0.18 | 1.86 | -0.61 | -0.385 | 2.46 | -0.451 (inactive) | -0.728 | -0.969 | 0.998 (inactive)
C=CCC(OC(C)=O)[C@@H]1[C@@H](N(Cc2ccc(-c3ccccc3)cc2)C(=O)c2ccc(-c3ccccc3)cc2)c2cc(OCCCO)ccc2N1C(=O)Cc1ccc2ccccc2c1 (stereo not given in full) | -0.475 | 0.367 | 0.325 | -2.3 | -0.806 | 0.96 | -1.07 (inactive) | -0.793 | 0.292 | 1.2 (inactive)
NC(=O)NCC#Cc1ccc2c(c1)[C@]1(C(=O)N2)[C@H](C(N)=O)[C@H]2C(=O)O[C@H](c3ccccc3)[C@H](c3ccccc3)N2[C@@H]1c1ccc(O)cc1 | -0.851 | -0.842 | -0.848 | 0.201 | 0.375 | -1.73 | -0.344 (inactive) | -0.758 | -0.094 | 0.808 (inactive)
COCCOC(=O)N1C(=O)[C@@]2(c3cc(C#Cc4ccc(OC)cc4)ccc31)[C@H](c1ccccc1OCCO)N1[C@H](c3ccccc3)[C@H](c3ccccc3)OC(=O)[C@H]1[C@@H]2C(=O)NC[C@H](O)c1ccccc1 | -0.796 | 1.02 | -0.206 | -0.889 | -2.23 | 0.117 | 3.21 (inactive) | -0.485 | -1.26 | -0.762 (inactive)
C=CCC(OC(C)=O)[C@@H]1[C@@H](N(Cc2ccc(-c3ccccc3)cc2)C(=O)c2cccc3ccccc23)c2cc(OCCCO)ccc2N1C(=O)c1ccc(-c2ccccc2)cc1 (stereo not given in full) | 0.143 | 0.286 | 0.391 | 0.139 | -0.094 | 3.13 | 0.266 (inactive) | -0.745 | -0.00624 | 0.126 (inactive)
CCCCCCc1nc(-c2cc(C)c(OC)c(C)c2)cc2c1[Si](C(C)C)(C(C)C)OC2 | -0.194 | 1.29 | 0.117 | -1.12 | -1.11 | -0.48 | -0.385 (inactive) | -0.547 | -0.288 | 1.1 (inactive)
COc1ccccc1CN1C(=O)c2ccccc2[C@@H](C(=O)NC2CC2)[C@@H]1c1ccc(CO)cc1 | 1.44 | -0.348 | 1.26 | 0.467 | -0.376 | 2.33 | 0.171 (inactive) | 0.371 | -0.0698 | 0.469 (inactive)
CCCC[C@@H]1C[C@H]1[C@@H](NC(=O)c1ccco1)c1ccc(-c2ccccc2)cc1 | -0.359 | 0.222 | -1.05 | -0.15 | -1.03 | -1.07 | -0.168 (inactive) | -0.0532 | 0.0163 | -1.04 (inactive)
COCCOC(=O)N1C(=O)[C@@]2(c3cc(C#CCNC(N)=O)ccc31)[C@H](C(=O)Nc1nc3ccccc3s1)[C@H]1C(=O)O[C@H](c3ccccc3)[C@H](c3ccccc3)N1[C@@H]2c1ccc(OCCO)cc1 | -0.649 | 1.2 | -1.22 | -2.58 | -0.0496 | -3.26 | 1 (inactive) | -0.692 | -1.53 | 0.385 (inactive)
CN(C)CCCCCCNC(=O)[C@H]1C[C@H]2C(=O)N[C@@H](CCCCN)C(=O)N2[C@H]1c1cccc(OCCO)c1 | -0.214 | 0.414 | -0.458 | -0.371 | -0.497 | 0.272 | 0.587 (inactive) | -0.636 | 0.358 | -0.0439 (inactive)

Compound | z-score [1] | z-score [2] | z-score [3] | z-score [4] | z-score [5] | z-score [6] | z-score [7] | z-score [8] | z-score [9] | z-score [10]
[N-]=[N+]=NCc1ccccc1[C@@H]1OC(c2ccc(OCCCO)cc2)=N[C@]1(Cc1ccccc1)C(=O)NCC(O)CO (stereo not given in full) | 0.939 | -1.16 | 0.78 | -1.07 | -0.596 | -0.474 | -0.672 (inactive) | -0.596 | -0.471 | 0.424 (inactive)
C=CCOC(=O)[C@H]1[C@@H]2C(=O)O[C@@H](c3ccccc3)[C@@H](c3ccccc3)N2[C@@H](c2ccc(OCCOC(=O)[C@H]3C[C@H]4C(=O)N[C@@H](CCCCNC(C)=O)C(=O)N4[C@H]3c3ccc(O)cc3)cc2)[C@]12C(=O)Nc1ccc(I)cc12 | -0.143 | -0.0346 | -0.251 | -2.94 | -2.69 | 1.46 | 0.585 (inactive) | -0.538 | -1.44 | 0.974 (inactive)
C=CCC(OC(C)=O)[C@@H]1[C@@H](N(Cc2ccc(-c3cccc(C(F)(F)F)c3)o2)C(=O)c2ccc(C)cc2)c2cc(OCCCO)ccc2N1C(=O)Cc1ccc2ccccc2c1 (stereo not given in full) | 0.474 | 0.9 | 0.544 | -0.886 | 0.707 | 2.75 | 0.417 (inactive) | 1.01 | -0.554 | 0.379 (inactive)
O=C1C[C@@](C(=O)NC2CC2)(c2ccc([N+](=O)[O-])cc2)[C@@H](c2ccc(CO)cc2I)N1C1CCCCC1 | 0.147 | -0.536 | 0.522 | -1.77 | -1.17 | 0.575 | -0.604 (inactive) | -0.36 | -0.993 | 0.0067 (inactive)
CCc1cccc(NC(=O)O[C@H]2[C@H](OC(=O)Nc3ccccc3-c3ccccc3)[C@@H](OC(=O)Nc3ccccc3-c3ccccc3)[C@@H](OC)O[C@@H]2CO)c1 | -4.21 | 0.175 | -4.64 | -3.46 | -4.11 | -1.11 | 1.66 (inactive) | -1.1 | -1.91 | -6.15 (inactive)
CCCC[C@@H]1C[C@H]1[C@@H](NC(=O)c1ccccc1)c1ccc(C(=O)OC)cc1 | -0.992 | -0.334 | -0.197 | -1.2 | -2.68 | -2.55 | -1.18 (inactive) | 0.461 | -1.12 | 0.571 (inactive)
OCCCC1=CC(c2cccs2)N(Cc2cc3c(cc2Br)OCO3)CC1 (stereo not given) | -0.433 | 1.03 | 0.145 | -1.44 | -1.52 | -0.578 | -0.359 (inactive) | -0.707 | -0.145 | -0.178 (inactive)
C=CCC(OC(C)=O)[C@@H]1[C@@H](N(Cc2cc3ccccc3o2)C(=O)c2cccc3ccccc23)c2cc(OCCCO)ccc2N1C(=O)c1ccc(-c2ccccc2)cc1 (stereo not given in full) | 0.067 | 0.509 | 0.168 | 0.612 | -2.25 | 3.47 | 0.0822 (inactive) | -0.448 | 0.955 | -0.808 (inactive)
COC(=O)[C@H](Cc1ccccc1)N1CC2=C[C@@H](C3CC3)n3c(=O)n(C)c(=O)n3[C@H]2[C@@H]1[C@@H](O)Cc1ccccc1 | 1.97 | -0.375 | 0.888 | 0.378 | -0.473 | 1.49 | -1.06 (inactive) | 0.223 | -0.804 | 0.138 (inactive)
C=CCC(OC(C)=O)[C@@H]1[C@@H](N(Cc2cccc3ccccc23)C(=O)c2ccc(-c3ccccc3)cc2)c2cc(OCCCO)ccc2N1C(=O)c1ccc2ccccc2c1 (stereo not given in full) | -0.525 | -0.526 | -0.62 | 0.279 | -0.494 | 1.62 | -0.693 (inactive) | -0.011 | -0.000791 | 1.09 (inactive)
CCOC(=O)C1=C[C@@H](C(C)(C)C)N(S(=O)(=O)c2ccc(C)cc2)[C@H]1c1ccc(F)cc1 | -1.5 | 0.131 | -1.71 | -1.55 | -3 | 4.5 | -0.43 (inactive) | -1.03 | -0.781 | 0.627 (inactive)
CCS[C@H]1[C@@H](C(=O)O)[C@H](c2ccc(C)cc2)N(S(=O)(=O)c2ccc(C)cc2)[C@@H]1CC | -0.408 | -0.507 | 1.36 | 0.412 | 0.458 | 0.922 | 0.337 (inactive) | 0.551 | -1.88 | -0.545 (inactive)
[N-]=[N+]=NCc1ccccc1C[C@]1(C(N)=O)COC(c2ccc(OCCCO)cc2)=N1 | 0.446 | 0.431 | 1.28 | -0.761 | 0.0881 | -0.234 | 1.16 (inactive) | -0.425 | 1.07 | -1.1 (inactive)
NCCCCCNC(=O)[C@@H]1C[C@@H]2C(=O)N[C@@H](Cc3ccccc3)C(=O)N2[C@@H]1c1ccc(O)cc1 | -0.119 | 0.588 | -0.0207 | -1.4 | -0.0144 | 0.181 | -0.0278 (inactive) | 0.00631 | 0.397 | -0.0029 (inactive)
CN(C)CCCC[C@@H]1NC(=O)[C@@H]2C[C@H](C(=O)NCCCCCCN)[C@H](c3cccc(OCCO)c3)N2C1=O | -0.481 | 1.24 | -1.21 | -0.304 | 0.294 | -1.3 | -0.735 (inactive) | -0.17 | 0.454 | -0.511 (inactive)
NCCCCCCNC(=O)[C@@H]1C[C@@H]2C(=O)NCC(=O)N2[C@@H]1c1ccc(O)cc1 | -1.17 | 0.544 | -1.07 | 0.307 | 0.0172 | -0.479 | 0.172 (inactive) | -0.796 | -0.365 | -0.368 (inactive)
